Data published in PubChem BioAssay (NCATS).
Inconclusive results are not listed. Entries that show only a call come without a potency. Calls of active or inactive are those of the source. Unless noted, the call rests on the fitted dose curve; in most records, active means well fitted inhibition curve with a large enough effect; inconclusive means small, poorly fitted or top-dose-only effect; inactive means flat fitted curve, though single readings scatter.

Experiments:
[1] = qHTS for identification of novel therapeutic agents for treatment of microphthalmiaassociated transcription factor (MiT) renal cell carcinoma (RCC) (AID 1963991); details: CellTiter-Glo, 48 h, stronger effect = lower value
Procedure, shortened: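 Curves over 11 concentrations were fitted to CellTiter-Glo luminescence, scaled between empty wells (0%) and DMSO (100%) viability. Cells were UOK109, UOK124 and UOK145 TFE3-fusion RCC lines at 500/well, exposed 48 hours at 37 C.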

[2] = qHTS profiling for inhibitors of Plasmodium falciparum proliferation (AID 504749); further: potency means the concentration at half of the fitted maximal effect; on all read-outs here: nearly all actives have a fitted effect of over 60% in size; details: P. falciparum in erythrocytes, SYBR Green DNA, 72 h; for activity, negative = inhibition: at 28.7 µM (top of the series)
Procedure, shortened: (§1)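 P. falciparum-infected erythrocytes (0.3% parasitemia, 2.5% hematocrit final) were exposed to compounds for 72 h at 37 C in 5% CO2, then lysed with SYBR Green buffer overnight at room temperature; parasite DNA fluorescence was normalized to artemisinin and DMSO controls.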

[3] = system: 3D7; test: as above; details: P. falciparum in erythrocytes, SYBR Green DNA, 72 h; series mostly up to 28.7 µM
Procedure, shortened: as §1

[4] = system: 7G8; test: as above; details: P. falciparum in erythrocytes, SYBR Green DNA, 72 h; series mostly up to 28.7 µM
Procedure, shortened: as §1

[5] = system: AA1029; test: as above; details: P. falciparum in erythrocytes, SYBR Green DNA, 72 h; series mostly up to 28.7 µM
Procedure, shortened: as §1

[6] = system: AS120; test: as above; details: P. falciparum in erythrocytes, SYBR Green DNA, 72 h; series mostly up to 28.7 µM
Procedure, shortened: as §1

[7] = system: ATS189; test: as above; details: P. falciparum in erythrocytes, SYBR Green DNA, 72 h; series mostly up to 28.7 µM
Procedure, shortened: as §1

[8] = system: ATS95; test: as above; details: P. falciparum in erythrocytes, SYBR Green DNA, 72 h; series mostly up to 28.7 µM
Procedure, shortened: as §1

[9] = system: C2A; test: as above; details: P. falciparum in erythrocytes, SYBR Green DNA, 72 h; series mostly up to 28.7 µM
Procedure, shortened: as §1

[10] = system: CP185; test: as above; details: P. falciparum in erythrocytes, SYBR Green DNA, 72 h; series mostly up to 28.7 µM
Procedure, shortened: as §1

[11] = system: CP191; test: as above; details: P. falciparum in erythrocytes, SYBR Green DNA, 72 h; series mostly up to 28.7 µM
Procedure, shortened: as §1

[12] = system: CP192; test: as above; details: P. falciparum in erythrocytes, SYBR Green DNA, 72 h; series mostly up to 28.7 µM
Procedure, shortened: as §1

[13] = system: CP194; test: as above; details: P. falciparum in erythrocytes, SYBR Green DNA, 72 h; series mostly up to 28.7 µM
Procedure, shortened: as §1

[14] = system: CP201; test: as above; details: P. falciparum in erythrocytes, SYBR Green DNA, 72 h; series mostly up to 28.7 µM
Procedure, shortened: as §1

[15] = system: CP203; test: as above; details: P. falciparum in erythrocytes, SYBR Green DNA, 72 h; series mostly up to 28.7 µM
Procedure, shortened: as §1

[16] = system: CP211; test: as above; details: P. falciparum in erythrocytes, SYBR Green DNA, 72 h; series mostly up to 28.7 µM
Procedure, shortened: as §1

[17] = system: CP215; test: as above; details: P. falciparum in erythrocytes, SYBR Green DNA, 72 h; series mostly up to 28.7 µM
Procedure, shortened: as §1

[18] = system: CP217; test: as above; details: P. falciparum in erythrocytes, SYBR Green DNA, 72 h; series mostly up to 28.7 µM
Procedure, shortened: as §1

[19] = qHTS drug screen for cell cycle checkpoint inhibitors in PARPi-resistant BRCA-mutant ovarian cancer cell lines. (AID 1963452; calls by dose curve); details: PEO1/OlaR viability, CellTiter-Glo luminescence, 96 h, stronger effect = lower value
Procedure, shortened: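 PEO1, PEO4 and PEO1/OlaR ovarian cancer cells, 600 per well, exposed 96 h at 37C to a dilution series. Viability read by CellTiter-Glo luminescence, normalized to DMSO and empty wells; activity summarized as Z-AUC.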

[20] = TFE3-RCC UOK109 viability, measured here: UOK109 Z-AUC
[21] = TFE3-RCC viability, measured here: UOK124 Z-AUC
[22] = TFE3-RCC viability, measured here: UOK145 Z-AUC

COC(=O)N[C@H](C(=O)N[C@@H](Cc1ccccc1)[C@@H](O)CN(Cc1ccc(-c2ccccn2)cc1)NC(=O)[C@@H](NC(=O)OC)C(C)(C)C)C(C)(C)C
z-score [1, 20]: 0.351 | z-score [1, 21]: -0.0676 | z-score [1, 22]: 2.98

O=C(NCCO[N+](=O)[O-])c1cccnc1
z-score [1, 20]: 1.2 | z-score [1, 21]: 0.824 | z-score [1, 22]: 0.646 | activity, negative = inhibition ([2]; parasite line A): 22.6% (inactive) | activity, negative = inhibition ([2]; parasite line B): 3.27% (inactive) | Potency [3]: inactive | Potency [4]: inactive | Potency [5]: inactive | Potency [6]: inactive | Potency [7]: inactive | Potency [8]: inactive | Potency [9]: inactive | Potency [10]: inactive | Potency [11]: inactive | Potency [12]: inactive | Potency [13]: inactive | Potency [14]: inactive | Potency [15]: inactive | Potency [16]: inactive | Potency [17]: inactive | Potency [18]: inactive

CC(C)c1nc(CN(C)C(=O)N[C@H](C(=O)N[C@@H](Cc2ccccc2)C[C@H](O)[C@H](Cc2ccccc2)NC(=O)OCc2cncs2)C(C)C)cs1
z-score [1, 20]: -0.114 | z-score [1, 21]: -0.388 | z-score [1, 22]: 0.0556

Cc1cccc(C)c1OCC(=O)N[C@@H](Cc1ccccc1)[C@@H](O)C[C@H](Cc1ccccc1)NC(=O)[C@H](C(C)C)N1CCCNC1=O
Potency ([2]; parasite line A): 8.91 µM (active) | Potency ([2]; parasite line B): 5.01 µM (active) | Potency [3]: 7.08 µM (active) | Potency [4]: 0.794 µM (active) | Potency [5]: 3.55 µM (active) | Potency [6]: 1.41 µM (active) | Potency [7]: 3.98 µM (active) | Potency [8]: 3.98 µM (active) | Potency [9]: 11.2 µM (active) | Potency [10]: 10 µM (active) | Potency [11]: 5.62 µM (active) | Potency [12]: 6.75 µM (active) | Potency [13]: 7.57 µM (active) | Potency [14]: 10.7 µM (active) | Potency [16]: 7.57 µM (active) | Potency [17]: 6.01 µM (active) | Potency [18]: 3.98 µM (active)

O=C(O)c1cccnc1Nc1cccc(C(F)(F)F)c1
z-score [1, 20]: 0.327 | z-score [1, 21]: 0.739 | z-score [1, 22]: 0.463 | activity, negative = inhibition ([2]; parasite line A): 8.39% (inactive) | activity, negative = inhibition ([2]; parasite line B): 13.5% (inactive) | Potency [3]: inactive | Potency [4]: inactive | Potency [5]: inactive | Potency [6]: inactive | Potency [7]: inactive | Potency [8]: inactive | Potency [9]: inactive | Potency [10]: inactive | Potency [11]: inactive | Potency [12]: inactive | Potency [13]: inactive | Potency [14]: inactive | Potency [16]: inactive | Potency [17]: inactive | Potency [18]: inactive

CCCCCCCCOc1ccccc1C(=O)Nc1ccc(C(=O)OCC[N+](C)(CC)CC)cc1
Potency ([2]; parasite line A): 12.6 µM (active) | Potency ([2]; parasite line B): 10 µM (active) | Potency [3]: 10 µM (active) | Potency [4]: 12.6 µM (active) | Potency [5]: 10 µM (active) | Potency [8]: 7.94 µM (active) | Potency [9]: 12.6 µM (active) | Potency [10]: 8.91 µM (active) | Potency [11]: 7.94 µM (active) | Potency [18]: 10 µM (active)

C[C@]12CCC(=O)C=C1CC[C@@H]1[C@H]2[C@@H](O)C[C@@]2(C)[C@H]1CC[C@]2(O)C(=O)CO
activity, negative = inhibition ([2]; parasite line A): 9.9% (inactive) | activity, negative = inhibition ([2]; parasite line B): 19.1% (inactive) | Potency [3]: inactive | Potency [4]: inactive | Potency [5]: inactive | Potency [6]: inactive | Potency [7]: inactive | Potency [8]: inactive | Potency [9]: inactive | Potency [10]: inactive | Potency [11]: inactive | Potency [12]: inactive | Potency [13]: inactive | Potency [14]: inactive | Potency [15]: inactive | Potency [16]: inactive | Potency [17]: inactive | Potency [18]: inactive

Cc1nc2n(c(=O)c1CCN1CCC(c3noc4cc(F)ccc34)CC1)CCCC2
z-score [1, 20]: 0.0752 | z-score [1, 21]: 0.441 | z-score [1, 22]: 0.372 | activity, negative = inhibition ([2]; parasite line A): 8.34% (inactive) | activity, negative = inhibition ([2]; parasite line B): 15.8% (inactive) | Potency [3]: inactive | Potency [4]: 10 µM (active) | Potency [5]: inactive | Potency [6]: inactive | Potency [7]: inactive | Potency [8]: inactive | Potency [9]: inactive | Potency [10]: inactive | Potency [11]: inactive | Potency [12]: inactive | Potency [13]: inactive | Potency [14]: inactive | Potency [15]: inactive | Potency [16]: inactive | Potency [17]: inactive | Potency [18]: inactive

CC1=C(C(=O)O)N2C(=O)[C@@H](NC(=O)[C@H](N)C3=CCC=CC3)[C@H]2SC1
z-score [1, 20]: 1.56 | z-score [1, 21]: 0.465 | z-score [1, 22]: 0.657

COCCCOc1ccnc(CS(=O)c2nc3ccccc3[nH]2)c1C (centres undefined)
z-score [1, 20]: 0.673 | z-score [1, 21]: 0.741 | z-score [1, 22]: 0.739 | activity, negative = inhibition ([2]; parasite line A): -29% (inactive) | activity, negative = inhibition ([2]; parasite line B): -20.3% (inactive) | Potency [3]: inactive | Potency [5]: inactive | Potency [6]: inactive | Potency [7]: inactive | Potency [8]: inactive | Potency [9]: inactive | Potency [10]: inactive | Potency [12]: inactive | Potency [14]: inactive | Potency [15]: inactive | Potency [16]: inactive | Potency [17]: inactive | Potency [18]: inactive

CCCCC(CC)COC(=O)C(C#N)=C(c1ccccc1)c1ccccc1 (centres undefined)
Z-AUC [19]: 0.188 (inactive) | Z-AUC ([19]; measured here: PEO1 parental Z-AUC): -0.152 | Z-AUC ([19]; measured here: PEO4 Z-AUC): 0.0622 | Potency ([2]; parasite line A): 11.2 µM (active) | Potency [4]: 10 µM (active) | Potency [9]: inactive | Potency [12]: inactive | Potency [14]: inactive | Potency [16]: inactive

CN(C)CCc1c[nH]c2ccc(Cn3cncn3)cc12
z-score [1, 20]: 0.0634 | z-score [1, 21]: 0.723 | z-score [1, 22]: 0.764 | activity, negative = inhibition ([2]; parasite line A): 15.9% (inactive) | activity, negative = inhibition ([2]; parasite line B): -0.428% (inactive) | Potency [3]: inactive | Potency [4]: inactive | Potency [5]: inactive | Potency [6]: inactive | Potency [7]: inactive | Potency [8]: inactive | Potency [9]: inactive | Potency [10]: inactive | Potency [11]: inactive | Potency [12]: inactive | Potency [13]: inactive | Potency [14]: inactive | Potency [15]: inactive | Potency [16]: inactive | Potency [17]: inactive | Potency [18]: inactive

CCOC(=O)C(C)Oc1cccc2c(=O)n(CC(=O)Nc3ccc4c(c3)OCCO4)ccc12 (centres undefined)
z-score [1, 20]: 0.811 | z-score [1, 21]: 0.396 | z-score [1, 22]: 0.65

CC1=C(C)C(=O)C(C(CCCCCC(=O)O)c2ccccc2)=C(C)C1=O (centres undefined)
z-score [1, 20]: 0.248 | z-score [1, 21]: 0.105 | z-score [1, 22]: -0.311 | activity, negative = inhibition ([2]; parasite line A): -13.8% (inactive) | activity, negative = inhibition ([2]; parasite line B): -26.9% (inactive) | Potency [4]: inactive | Potency [5]: inactive | Potency [8]: inactive | Potency [10]: inactive | Potency [11]: inactive | Potency [12]: inactive | Potency [14]: inactive
